Sm TGR inh = S. mansoni TGR enzyme inhibition; Q962Y6; purified TGR, DTNB reduction, TNB absorbance 405 nm; Potency, µM (series often up to 114 µM), inactives show at the top dose activity change, negative = inhibition, actives largely listed as inhibitors; actives 3% (n = 360,000); AID 485364; further: potency means the concentration at half of the fitted maximal effect; on the % scale 0 is the no-effect control and ±100 the full control effect; nearly all actives have a fitted effect of over 60% in size
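Kinetic colorimetric format: TGR-catalysed, NADPH-driven DTNB reduction monitored via TNB absorbance. Enzyme dispensed at 20 nM; compound exposure 15 min at room temperature before reaction start.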
Shiga toxin inh = Shiga toxin inhibition | Vero cells, Shiga toxin protein synthesis inhibition reporter | actives 9.2% (n = 290,000) | inhibition, % at 38.7 µM; in the data active means inhibition mostly above about 28%, no sharp cut-off; inactive means mostly below about 43%; further: 0% is about no effect
FBPA Giardia inh = Giardia lamblia aldolase inhibition. Potency, µM (highest dose often 59.6 µM), inactives show top-dose activity, negative = inhibition, hits mostly inhibitors. actives 0.71% (n = 290,000). purified Giardia FBPA; further: potency means the concentration at half of the fitted maximal effect; on the % scale 0 is the no-effect control and ±100 the full control effect; nearly all actives have a fitted effect of over 55% in size
Target sequence (A8B2U2 whole entry, looked up): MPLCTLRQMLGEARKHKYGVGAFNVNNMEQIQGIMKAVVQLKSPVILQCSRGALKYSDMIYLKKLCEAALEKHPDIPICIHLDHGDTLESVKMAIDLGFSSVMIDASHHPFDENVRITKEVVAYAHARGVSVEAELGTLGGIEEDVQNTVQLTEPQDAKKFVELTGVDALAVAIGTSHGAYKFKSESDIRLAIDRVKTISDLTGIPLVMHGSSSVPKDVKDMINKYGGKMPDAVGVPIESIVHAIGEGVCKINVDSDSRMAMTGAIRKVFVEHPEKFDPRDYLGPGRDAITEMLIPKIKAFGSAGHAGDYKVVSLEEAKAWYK
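40 nM FBPA preincubated 10 min at RT with compound (up to 57.5 uM final), then substrate plus GAPDH/TPI/NAD/arsenate coupling and diaphorase/resazurin added. Fluorescence read after 20 min at RT, 525/598 nm.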
CHX counter = counter-screen for Shiga toxin inhibitors: cycloheximide protein synthesis inhibition | cell reporter, cycloheximide protein synthesis inhibition counterscreen | max response, % | actives 12% (n = 300,000); in the data active means max response mostly above about 13%, no sharp cut-off; inactive means mostly below about 14%; further: read at 38.3 µM for the half of the compounds with a filed dose; 0% is about no effect
TbPYK inhibitor = T. brucei pyruvate kinase inhibition; AID 624173; actives 0.12% (n = 410,000); TbPYK enzyme, Kinase-Glo Plus ATP luminescence, 45 min; Potency, µM (highest dose often 76.8 µM), without a hit: at the highest dose activity, negative = inhibition, most hits filed as inhibitors; Q57TT1; further: potency means the concentration at half of the fitted maximal effect; on the % scale 0 is the no-effect control and ±100 the full control effect; nearly all actives have a fitted effect of over 50% in size
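ADP (130 uM final) triggers the TbPYK reaction after compound addition; incubation is 45 min at room temperature. Kinase-Glo Plus is then added and luminescence imaged. Normalized data are fitted to concentration-effect curves.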
LmPK inhibitor = blocks Leishmania mexicana pyruvate kinase activity | purified LmPK, Kinase-Glo ATP luminescence, 1 h | actives 0.37% (n = 290,000) | Q27686 | AID 1721 | Potency, µM (doses to about 57.5 µM), without a hit: at the highest dose activity change, negative = inhibition, actives largely listed as inhibitors; further: potency means the concentration at half of the fitted maximal effect; on the % scale 0 is the no-effect control and ±100 the full control effect
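Pyruvate kinase activity monitored as ATP production (luciferase luminescence). Conditions: 0.1 nM enzyme, 0.5 mM PEP, 0.1 mM ADP, 1 h, RT; normalized against uninhibited and no-enzyme wells.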
* hit, by the source's call. Shown is part of a subset that was picked to be rich in hits. Unless noted, the call rests on the fitted dose curve; in most records, active means well fitted curve in the direction sought with a large enough effect; inconclusive means small, poorly fitted or top-dose-only effect, or another doubt; inactive means no such curve, though single readings can be large; an effect the other way counts as inactive or inconclusive.

Screening CCCCc1nc2cc(C(=O)N3CCC(O)CC3)ccc2o1 returned Sm TGR inh -15.5%, Shiga toxin inh 46.5*, FBPA Giardia inh -5.1%, CHX counter 38.4*, TbPYK inhibitor -7.4% and LmPK inhibitor -9.0%.
`CC(=O)Nc1cccc(NC(=O)Nc2ccc(C(C)=O)cc2)c1` gave Sm TGR inh 0.1%, Shiga toxin inh 67.7, FBPA Giardia inh -16.2%, CHX counter -1.0, TbPYK inhibitor 2.7% and LmPK inhibitor 1.1%.
Screening O=C(N/N=C/c1cccc2ccccc12)c1cccc(F)c1 returned Sm TGR inh -18.0%, Shiga toxin inh 79.0*, FBPA Giardia inh -7.1%, CHX counter 63.0*, TbPYK inhibitor 1.7% and LmPK inhibitor -4.9%.
`COc1ccc(CCNC(=O)c2nn(C)cc2Cl)cc1` gave Sm TGR inh 3.6%, Shiga toxin inh 75.8*, FBPA Giardia inh 0.2%, CHX counter 26.9*, TbPYK inhibitor 2.0% and LmPK inhibitor -10.1%.
O=C(NNC(=O)c1ccc[nH]1)Nc1cc(Cl)cc(Cl)c1 was read as Sm TGR inh -17.2%, Shiga toxin inh 31.3, FBPA Giardia inh 1.3%, CHX counter 14.8*, TbPYK inhibitor -17.4% and LmPK inhibitor 5.6%.
Screening CCCOc1ccc(/C=N/Nc2ccc(C(=O)O)cc2)c(OCCC)c1 returned Sm TGR inh -17.2%, Shiga toxin inh 120.9*, FBPA Giardia inh 17.7%, CHX counter 38.4*, TbPYK inhibitor -11.4% and LmPK inhibitor 1.7%.
`COc1ccccc1OCc1nc(C#N)c(NCc2ccc(C)cc2)o1` gave Sm TGR inh -9.4% and TbPYK inhibitor -9.4%.
For CCCCN(Cc1ccccc1)S(=O)(=O)c1ccc2c(c1)CC(C)N2C(=O)CC (centres undefined) the results were Sm TGR inh -4.5% and TbPYK inhibitor -7.2%.
For c1ccc(CCNc2ccccn2)nc1 the results were TbPYK inhibitor -0.8%.
O=c1cc(CSCc2ccc(Cl)cc2)[nH]c(=O)[nH]1 was read as Sm TGR inh 24.7%, Shiga toxin inh -4.2, FBPA Giardia inh 17.4%, CHX counter 6.4, TbPYK inhibitor 4.0% and LmPK inhibitor 2.0%.
Screening CC1=C(C(=O)Nc2ccccc2)C(c2cccnc2)n2nc(SCc3ccccc3F)nc2N1 (centres undefined) returned Sm TGR inh -16.8% and TbPYK inhibitor -1.2%.
COc1ccc2c(c1)O[C@@H](c1ccc3c(c1)OCO3)[C@H](OC(=O)N[C@H](C)C1CCCCC1)C2=O was read as FBPA Giardia inh -2.8%.
Screening O=C(CNC(=O)c1ccc(F)cc1)c1ccc(Cl)cc1 returned Sm TGR inh -6.7%, Shiga toxin inh 68.8*, FBPA Giardia inh -5.1%, CHX counter 45.7*, TbPYK inhibitor 6.2% and LmPK inhibitor -6.7%.
Screening Cc1ccc(C(=O)Nc2ccc(O)c(C(=O)O)c2)o1 returned Sm TGR inh inconclusive, Shiga toxin inh -7.5, FBPA Giardia inh -13.3%, CHX counter -2.0, TbPYK inhibitor inconclusive and LmPK inhibitor -28.3%.
COc1cccc(C(=O)Nc2nnc(SCC(=O)NC3CC3)s2)c1 was read as Sm TGR inh 0.0%, Shiga toxin inh -7.4, FBPA Giardia inh -23.4%, CHX counter -3.0, TbPYK inhibitor 1.0% and LmPK inhibitor -8.4%.
Cc1cc(C(=O)Nc2ccc([N+](=O)[O-])cn2)cs1 was read as Sm TGR inh 5.2%, Shiga toxin inh 141.0*, FBPA Giardia inh 5.2%, CHX counter 40.9*, TbPYK inhibitor -10.0% and LmPK inhibitor -5.1%.
COC(=O)C1(Cc2cc(-c3cccnc3)no2)CCN(C(=O)OC(C)(C)C)CC1 was read as Sm TGR inh 2.2%, Shiga toxin inh 12.4, FBPA Giardia inh 4.0%, CHX counter 10.0*, TbPYK inhibitor -13.1% and LmPK inhibitor 1.1%.
`COc1ccc(C(=O)Nc2cccc(OC(=O)c3ccc(C)c(C)c3)c2)cc1` gave Sm TGR inh 7.0%, Shiga toxin inh 43.1*, FBPA Giardia inh 1.5%, CHX counter 24.4*, TbPYK inhibitor -1.3% and LmPK inhibitor 2.4%.
Cc1ccc(NC(=O)N2CCc3cc(S(=O)(=O)N4CCC(C)CC4)ccc32)cc1 was read as Sm TGR inh -4.1% and TbPYK inhibitor 2.5%.
`Cn1ccsc1=NC(=O)c1ccc(S(C)(=O)=O)c([N+](=O)[O-])c1` gave Sm TGR inh -0.5%, Shiga toxin inh 36.3*, CHX counter 42.8*, TbPYK inhibitor 3.9% and LmPK inhibitor 0.1%.
`CCCn1nnc(NC(=O)c2ccc([N+](=O)[O-])cc2Cl)n1` gave Sm TGR inh -1.0%, Shiga toxin inh 61.6*, FBPA Giardia inh -0.1%, CHX counter 24.3*, TbPYK inhibitor -2.9% and LmPK inhibitor 10.8%.
Screening Cc1cc(C)c(S(=O)(=O)N(C)CC(=O)NCCCn2ccnc2)c(C)c1 returned Sm TGR inh 1.9%, Shiga toxin inh 22.5, FBPA Giardia inh 7.4%, CHX counter -3.1, TbPYK inhibitor 3.7% and LmPK inhibitor 3.6%.
COC(=O)c1ccsc1NC(=O)CCS(=O)(=O)c1ccccc1 was read as Sm TGR inh 10µM*, Shiga toxin inh 12.4, CHX counter 7.8, TbPYK inhibitor -8.4% and LmPK inhibitor -4.5%.
CCN1CCN(c2cc(C)c3cc(NC(=O)CCC(=O)N4CCN(c5ccccc5OC)CC4)ccc3n2)CC1 was read as Sm TGR inh -5.5%, Shiga toxin inh 3.7, FBPA Giardia inh -0.7%, CHX counter 17.2*, TbPYK inhibitor -2.9% and LmPK inhibitor -1.4%.
`N[C@H](CO)Cc1cnc[nH]1` gave FBPA Giardia inh 1.1%.
For COc1cccc(OCC(=O)NC2CC(=O)N(c3cccc(OC)c3)C2)c1 (centres undefined) the results were Sm TGR inh 4.1% and TbPYK inhibitor -1.3%.
`CCOC(=O)c1ccc(NC(=S)Nc2ccccc2)cc1` gave Sm TGR inh inconclusive, Shiga toxin inh 18.5, FBPA Giardia inh -7.8%, CHX counter 8.5, TbPYK inhibitor -1.6% and LmPK inhibitor -0.8%.
`CCC(C(=O)Nc1ccc(C(=O)OC)cc1)n1nc(-c2ccc(C)cc2)c2c(c1=O)CCCC2` (centres undefined) gave Sm TGR inh 5.2% and TbPYK inhibitor 2.1%.
Screening O=C(CSCc1ccc(Cl)cc1)Nc1cccc(C(=O)O)c1 returned Sm TGR inh -2.5%, Shiga toxin inh 52.0*, FBPA Giardia inh 18.3%, CHX counter 27.3*, TbPYK inhibitor -5.0% and LmPK inhibitor -8.0%.
Screening C/C(=N/NS(=O)(=O)c1ccccc1)c1ccc(NC(=O)C2CC2)cc1 returned Sm TGR inh 8.7%, Shiga toxin inh 30.0, FBPA Giardia inh 4.7%, CHX counter 2.1, TbPYK inhibitor 4.2% and LmPK inhibitor -0.8%.

Screening data: PubChem BioAssay, National Center for Advancing Translational Sciences (NCATS)
